The values below come from PubChem BioAssay (Tox21).

This experiment concerns the target Beta-2 adrenergic receptor (Homo sapiens) (UniProt P07550). Nature of the experiment: Adrenergic beta2 receptor (ADRB2) small molecule agonists, cell-based qHTS assay (AID 1963593).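 Further: CHO cells stably overexpressing human ADRB2.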 Particulars: CHO-ADRB2 cells, cAMP HTRF, 30 min; series mostly up to 92.4 µM. The procedure, abridged: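 CHO cells stably over-expressing ADRB2 were plated overnight at 37C, then dosed with compounds plus a stimulation mix containing 100uM IBMX and 25uM Ro-20-1724 for 0.5hr at room temperature. cAMP was measured by HTRF competition, 1hr.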
Background: qHTS replaces the single test concentration by a dilution series.

Inconclusive results are not listed. Where a call stands in place of a potency, no number is given. Values without a mark were called inactive. Active and inactive are the calls of the source. The call rests on the fitted dose curve.

Sequence of Beta-2 adrenergic receptor (Homo sapiens) (P07550 whole entry, looked up): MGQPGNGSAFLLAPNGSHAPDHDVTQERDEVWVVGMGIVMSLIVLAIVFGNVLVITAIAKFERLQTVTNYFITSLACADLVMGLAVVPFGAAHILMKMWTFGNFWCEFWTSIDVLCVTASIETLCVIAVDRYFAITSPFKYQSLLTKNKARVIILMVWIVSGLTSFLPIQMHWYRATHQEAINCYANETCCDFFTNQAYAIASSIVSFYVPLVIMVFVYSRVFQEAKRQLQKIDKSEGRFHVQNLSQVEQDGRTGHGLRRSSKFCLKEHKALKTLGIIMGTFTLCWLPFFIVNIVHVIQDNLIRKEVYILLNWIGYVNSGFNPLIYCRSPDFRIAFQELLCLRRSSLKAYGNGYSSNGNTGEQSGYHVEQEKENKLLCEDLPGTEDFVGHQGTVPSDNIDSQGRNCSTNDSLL

Take `COC(=O)CCCCCCCC(=O)OC`: the Potency entry was “inactive”. Consider `C#CCN(C)CCCOc1ccc(Cl)cc1Cl`, for which the Potency entry is “inactive”. `C=C(C)C(=O)OCCCCCCCCCC`: the Potency entry is “inactive”. The same measure, in the same setting: then `CC(C)(C)OC(=O)c1ccc(O)cc1`, with “inactive”. Still for that read-out and setting: under `C[C@H](CS)C(=O)N1CCC[C@H]1C(=O)O` stands “inactive”. Turning to `Nc1cccc([N+](=O)[O-])c1`, the Potency result was “inactive”. For the compound `CCOC(=O)C1=C[C@]2(CC)CCCN3CCc4c(n1c1ccccc41)[C@@H]32`, the Potency entry was “inactive”. On the same count and under the same terms, under `CC[C@]12CCCN3CCc4c(n(c5ccccc45)C(=O)C1)[C@@H]32` stands “inactive”; under `COC(=O)[C@]1(C)CCC[C@@]2(C)[C@H]1CC=C1C=C(C(C)C)CC[C@@H]12`, “inactive”; under `CN(C)CCC(c1ccc(Cl)cc1)c1ccccn1` (centres undefined), “inactive”. Still for that read-out and setting: under `C[C@@H](N)C(=O)O` stands “inactive”; under `O=C(O)CNC(=O)c1ccccc1`, “inactive”; under `C=C(C)C(=O)OCCOCCOCCOCCOC(=O)C(=C)C`, “inactive”.

Regarding `N[C@@H](CCC(=O)N[C@@H](CS)C(=O)NCC(=O)O)C(=O)O`, the activation was 20.3% [at 19 µM]. Regarding `CCCCCCCCCCCCN1CCCC1=O`, the Potency entry was “inactive”. As to `O=[N+]([O-])c1ccc(O)cc1`, the Potency result is “inactive”. With `CCOc1nc2cccc(C(=O)OC(C)OC(=O)OC3CCCCC3)c2n1Cc1ccc(-c2ccccc2-c2nn[nH]n2)cc1` (centres undefined), the Potency entry is “inactive”.

`Cc1ccc(O)c(C(C)(C)C)c1`: the Potency result was “inactive”. Turning to `Cc1cc2nc3c(=O)[nH]c(=O)nc-3n(C[C@H](O)[C@H](O)[C@H](O)CO)c2cc1C`, the activation was 1.44% [at 19 µM]. Consider `CCC(Cl)C(Cl)C(Cl)CC(Cl)C(Cl)C(C)Cl` (centres undefined), for which the Potency entry was “inactive”. On the same count and under the same terms, then `Cc1ccc(O)c(N)c1`, with “inactive”; and `CCc1ccc(C(c2ccc(CC)cc2)C(Cl)Cl)cc1`, with “inactive”; and `Cc1cc([N+](=O)[O-])ccc1N`, with “inactive”.

Turning to `CCc1cc(C(C)(C)C)c(O)c(C(C)(C)C)c1`, the Potency result is “inactive”. Take `OC(CCN1CCCCC1)(c1ccccc1)C1CC2C=CC1C2` (centres undefined): the Potency entry was “inactive”. On to `O=S(=O)(O)c1cc(S(=O)(=O)O)c2c(N=Nc3ccccc3)c(O)ccc2c1`, for which the Potency result was “inactive”.

Regarding `Cc1ccc(N/N=c2\c(=O)cc/c(=N\Nc3ccc(S(=O)(=O)O)cc3)c2=O)c(C)c1`, the Potency entry is “inactive”.

As for `O=C(CC(=O)c1ccccc1)c1ccccc1`, the Potency result was “inactive”. Consider `O=[N+]([O-])c1ccc(Nc2ccc(Nc3ccccc3)c(S(=O)(=O)O)c2)c([N+](=O)[O-])c1`, for which the Potency entry was “inactive”. Turning to `CC(C)=CCC[C@](C)(O)[C@@H]1CC=C(C)CC1`, the Potency result was “inactive”. As to `C=CCN1C[C@H](C(=O)N(CCCN(C)C)C(=O)NCC)C[C@@H]2c3cccc4[nH]cc(c34)C[C@H]21`, the Potency entry was “inactive”.

On to `Cc1cccc(C)c1NC(=O)CN1CCN(CCCC(c2ccc(F)cc2)c2ccc(F)cc2)CC1`, for which the Potency entry was “inactive”. Same read-out and setting: then `CC(C)C(OC(=O)c1ccccc1)C(C)(C)COC(=O)c1ccccc1` (centres undefined), with “inactive”; and `COc1cc2ncnc(Nc3ccc(F)c(Cl)c3)c2cc1OCCCN1CCOCC1`, with “inactive”; and `COc1cc(C=C2CCC/C(=C\c3ccc(O)c(OC)c3)C2=O)ccc1O`, with “inactive”. On to `O=C1c2ccccc2C(=O)c2c(O)c(O)cc(O)c21`, for which the Potency result is “inactive”. The same measure, in the same setting: then `COC(=O)[C@@H](N)Cc1ccc(O)c(O)c1`, with “inactive”; and `COc1ccc(C(=O)/C(Br)=C\C(=O)O)cc1`, with “inactive”. Consider `c1ccc(-c2ccc(C(c3ccccc3)n3ccnc3)cc2)cc1` (centres undefined), for which the Potency result is “inactive”.

For the compound `NC(=S)NC(N)=S`, the Potency result is “inactive”. On the same count and under the same terms, under `O=C(Oc1ccccc1)c1ccc2ccccc2c1O` stands “inactive”. For `Nc1ccn(C2CO[C@H](CO)O2)c(=O)n1` (some centres undefined), the Potency result is “inactive”. For the compound `CN(C)C(=O)NC1(c2ccccc2)CCN(CCC[C@]2(c3ccc(Cl)c(Cl)c3)CCCN(C(=O)c3ccccc3)C2)CC1`, the activation is 0.625% [at 19 µM].

In the case of `CC1(C)O[C@@H]2C[C@H]3[C@@H]4CCC5=CC(=O)C=C[C@]5(C)[C@H]4[C@@H](O)C[C@]3(C)[C@]2(C(=O)CO)O1`, the Potency entry is “inactive”.
